# Laboratory results reported in the supplement of paper PMC3334620.
# In all, about 33,000 sequences were measured (“E-score (-0.5 to 0.5)”: median about -0.0034, highest 2% from about 0.25 on). This excerpt belongs to a sample that is enriched for the highest values.
# Biological target: T1, Yap3 (UniProt P38749)
# T1 sequence: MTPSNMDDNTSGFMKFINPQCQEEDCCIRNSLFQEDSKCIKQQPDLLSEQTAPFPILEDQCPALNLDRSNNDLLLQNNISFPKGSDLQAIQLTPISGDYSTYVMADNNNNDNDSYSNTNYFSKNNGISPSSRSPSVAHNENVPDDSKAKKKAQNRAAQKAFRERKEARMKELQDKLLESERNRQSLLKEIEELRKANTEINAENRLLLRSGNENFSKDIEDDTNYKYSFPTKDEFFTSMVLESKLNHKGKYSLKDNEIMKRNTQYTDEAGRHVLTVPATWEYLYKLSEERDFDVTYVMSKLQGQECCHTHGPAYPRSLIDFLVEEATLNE
# Test: PBM E-score (8-mer binding enrichment) (E-score (-0.5 to 0.5)); higher = stronger / more preferred TF binding
# Settings: protein concentration: 100 nM; construct: GST-full length
# Procedure: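 Universal 'all 10-mer' protein binding microarrays (Agilent AMADID 015681) probed with GST-tagged S. cerevisiae TFs (full-length or DBD) made by in vitro transcription/translation (PURExpress), about 100-200 nM. Bound TF was detected with fluorescent anti-GST. Each ungapped 8-mer (which stands for itself and its reverse complement) is scored by the PBM enrichment score (E-score), a modified Wilcoxon-Mann-Whitney statistic from -0.5 to +0.5, computed with the Universal PBM Analysis Suite. Scale: above 0.35 generally sequence-specific binding.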
row,Sequence,PBM E-score
1,TCAGTAGA,0.0364
2,GATATTAC,0.371
3,ATATGATG,0.171
4,AAACATAT,0.305
5,GCAAAAGC,0.0339
6,CCATCTAG,-0.112
7,CCTGACAG,-0.0186
8,CTCAAGAC,-0.133
9,GCATCATA,0.193
10,CATTGTAA,0.172
11,ACCAATAC,0.0412
12,GATTAATC,0.117
13,GGGATTAC,0.00382
14,ATACAGGG,0.14
15,TATATTCA,0.259
16,CGCAATAA,0.191
17,AGTAAACT,0.0322
18,AATAGTTG,0.267
19,CTGACGTA,0.0592
20,AACGAACG,-0.00775
21,GAAAATCC,0.0305
22,CAAAAATC,0.051
23,CGTGCACC,-0.0988
24,AAGAACAA,0.267
25,CGTAGCTA,-0.05

row,Sequence,PBM E-score
1,ACAAAGTG,0.0611
2,CTACGGAA,0.068
3,AAAAACTC,0.072
4,GCAAAGAA,0.0916
5,AATCCTCC,-0.0151
6,CGTGCGAG,-0.0121
7,ACTATTTC,0.224
8,ATTTGTCA,0.313
9,AATCTCAA,0.134
10,AGAAGGTG,0.029
11,CTTACAAA,0.19
12,CAAACGAA,0.0114
13,AGAATATA,0.14
14,TAATAACA,0.189
15,CCGAGAGG,-0.18
16,ATAATAAG,0.194
17,AATACAAG,0.24
18,AATAGCGT,0.195
19,CCACCAGC,-0.0909
20,GAACAAAA,0.346
21,ATCTCTGC,0.0777
22,CTAGTAAA,0.0933
23,ACCATTAA,0.26
24,AAATTGTC,0.154
25,GGCATATA,0.268

row,Sequence,PBM E-score
1,ACATGATC,0.115
2,GCTAGGAC,-0.11
3,CGTCGCTA,0.11
4,CAATTAGA,0.0631
5,CATATAAA,0.183
6,ATAATATG,0.307
7,CATCCTAG,-0.0476
8,AAAATATT,0.318
9,CCTTACTC,0.183
10,ATTACAAT,0.125
11,GATGATTA,0.0319
12,CTCTCTAA,-0.149
13,TCCTAAAA,-0.115
14,ACGCACGC,0.262
15,AGTAATCA,0.117
16,GAACTCGC,0.0628
17,ATAATCAG,0.126
18,AGCAATTC,0.134
19,GGAATTAA,0.233
20,GTAACAGA,0.105
21,ATTTCATC,0.269
22,CCACCATC,-0.238
23,AAATCACC,0.235
24,TACAGTAA,0.183
25,ACAAAAAG,0.239

row,Sequence,PBM E-score
1,ATAATTAA,0.259
2,CTATCATA,0.12
3,CCTAATTC,0.036
4,ATAGAGCA,0.0256
5,GCTATTAC,0.137
6,GATTTTCA,0.175
7,CTTTGTAC,0.0552
8,AAGTCTCA,-0.101
9,GATATGAA,0.214
10,AATATTCT,0.133
11,ACAACGCG,0.0663
12,CGCGATTC,0.198
13,TAATTAGA,0.291
14,AGGTCGAT,0.167
15,AGTAATTC,0.235
16,AAGAGCAC,-0.0358
17,ATTAGTTA,0.291
18,AAGCGCTA,0.0946
19,GTTTGTAA,0.0859
20,ACCATAAT,0.264
21,ATAGAGAT,0.166
22,GCACACGC,-0.0783
23,CCTGATTA,0.18
24,AACTAATG,0.23
25,CTACGTCA,-0.0902

row,Sequence,PBM E-score
1,TATATGGA,0.108
2,CCTATAAC,-0.0793
3,AAAGAACC,0.0747
4,ATTTTACA,0.145
5,GAACGCTC,-0.11
6,GCGCGTAA,0.23
7,GGTAATCA,0.189
8,CAACAGGG,-0.116
9,ACAATATA,0.302
10,GTCAGCAC,-0.0445
11,ATCGTGGG,0.11
12,TTATCAAA,0.283
13,CAAGGGTC,-0.0382
14,AAAGAGGC,-0.0407
15,GAAATGCC,0.0869
16,CGAACTTA,0.0175
17,CACATACA,-0.0173
18,GTGCCCAA,-0.0496
19,AGACGCCG,-0.0447
20,AGATTAAT,0.194
21,ACTTCCGG,0.0969
22,GGTCAGTA,-0.139
23,AGTGCGGC,-0.165
24,ACAATTAT,0.248
25,ATAGTTAA,0.114

row,Sequence,PBM E-score
1,GGACAGCA,-0.0442
2,CGCTGCTC,-0.133
3,ATTTTCCG,0.325
4,AGCACGCC,-0.157
5,AGGTATGG,-0.0324
6,GTAATAGA,0.223
7,TAATCAAA,0.285
8,AATAGTAC,0.0612
9,TACTAAAA,0.255
10,GCATTACA,0.1
11,AATAAGAA,0.269
12,TACTATAA,0.266
13,CGTTAGTA,0.241
14,CTTGAGCA,-0.119
15,ATTACTGA,0.154
16,ACATAATC,0.293
17,AATTTCGA,-0.00117
18,AAAAAATA,0.287
19,ACAAATAT,0.274
20,GATAACAA,0.0894
21,ATCTGGAG,-0.165
22,AAACTGCT,-0.156
23,AGAGAGGA,-0.261
24,GCATTAAA,0.177
25,ATTGTCTG,0.11

row,Sequence,PBM E-score
1,GAATTGCA,0.101
2,ACATTAAA,0.229
3,AGCAAAAA,0.122
4,ATTGGGCA,-0.0331
5,CCAAGACG,-0.148
6,CCAAGAAA,-0.00981
7,CCGTGAGA,-0.162
8,GATGGAGC,-0.108
9,CAAATCTC,0.0919
10,CGTGGCTC,-0.321
11,AAATGATC,-0.129
12,ATGTAATA,0.371
13,ATTAGTGC,0.299
14,GCCAATTA,0.193
15,AAAATAGA,0.256
16,CACATTAG,-0.0914
17,CTATTCAC,0.133
18,ACTAAGAA,0.205
19,ACGAACCA,0.266
20,ATAATTAG,0.347
21,AAAAAACA,0.315
22,CATAGTAA,0.198
